A short description of experiment [1]: qHTS assay to identify small molecule agonists of the hypoxia (HIF-1) signaling pathway - cell viability counter screen (AID 1224844; calls by dose curve; further: nearly all actives have a fitted effect of over 50% in size; further: potency means the concentration at half of the fitted maximal effect). An outline of the steps:
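Cytotoxicity was measured in parallel with the HRE-driven beta-lactamase readout: after 17 hrs of compound exposure at 37C, HRE-bla ME-180 cells received CellTiter-Glo and luminescence was recorded 30 min later.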

The nature of experiment [2]: qHTS assay to identify small molecule agonists of H2AX - cell viability counter screen (AID 1224847; calls by dose curve;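 further: wild-type CHO-K1 cells; top concentration of the series differs between compounds; nearly all actives have a fitted effect of over 30% in size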). An outline of the steps: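 After overnight plating of 1000 CHO-K1 cells per well, a 15-concentration compound series was applied for 3 hr at 37C. Luminescence from CellTiter-Glo, read following 30 min at room temperature, reflected cell viability.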
In general terms: In qHTS, concentration-response curves come from the screen itself.

The nature of experiment [3]: qHTS assay to identify small molecule agonists of the estrogen related receptor (ERR) signaling pathway from Tox21 library (AID 1224849; calls by dose curve; further: nearly all actives have a fitted effect of over 15% in size). The following applies: ERR reporter cell line, ONE-Glo luciferase, 18 h; at 92.4 µM (top of the series) unless noted. In short, it runs like this:
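Cells carrying the ERR reporter were plated and allowed to settle for 6 h, exposed to library compounds for 18 h at 37 C, then lysed with ONE-Glo and luminescence measured.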

The nature of experiment [4]: qHTS RealTime-Glo MT Cell Viability Assay in HepG2 cells - 24 hour (AID 1224867). Further: nearly all actives have a fitted effect of over 50% in size. In short, it runs like this:
(§1)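 Cell number in HepG2 cultures estimated from NanoLuc luminescence generated by metabolic reduction of a prosubstrate by living cells. The homogeneous, nonlytic format allowed repeated reads at 0, 8, 16, 24, 32 and 40 h of compound exposure.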

A short description of experiment [5]: qHTS RealTime-Glo MT Cell Viability Assay in HEK293 cells - 32 hour (AID 1224868). Further: top concentration of the series differs between compounds; nearly all actives have a fitted effect of over 50% in size. In short, it runs like this: (§2)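 Homogeneous bioluminescent viability format in HEK293 cells (600 cells/well). Following 5 h at 37 C/5% CO2, 23 nL compound was pintooled; the signal was measured repeatedly during 40 h incubation.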
Experiment [6] in a line: A CellTox Green Cytotoxicity Assay to monitor cytotoxicity in HEK293 cells - 0 hour (AID 1224869). Further: nearly all actives have a fitted effect of over 50% in size. An outline of the steps:
(§3)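 Cells (HEK293, 600/well) and dye reagent are dispensed together. After 5 h at 37 C, 23 nL compound is pinned in. Plates stay at 37 C for 40 h with fluorescence read at 0h, 8h, 16h, 24h, 32h and 40h.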

A short description of experiment [7]: qHTS RealTime-Glo MT Cell Viability Assay in HepG2 cells - 40 hour (AID 1224870). Further: nearly all actives have a fitted effect of over 50% in size. An outline of the steps: (§4)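 HepG2 cells mixed with RealTime-Glo MT reagents (NanoLuc plus cell-permeant prosubstrate) were seeded at 600 cells/well, incubated 5 h at 37 C/5% CO2, then pinned with compounds in DMSO; nonlytic luminescence tracked viability during 40 h treatment.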

Experiment [8] is described as follows: A CellTox Green Cytotoxicity Assay to monitor cytotoxicity in HEK293 cells - 40 hour (AID 1224871). Further: nearly all actives have a fitted effect of over 45% in size. In short, it runs like this: as §3
Experiment [9] is described as follows: qHTS RealTime-Glo MT Cell Viability Assay in HEK293 cells - 16 hour (AID 1224872). In short, it runs like this:
as §2

The nature of experiment [10]: qHTS RealTime-Glo MT Cell Viability Assay in HepG2 cells - 8 hour (AID 1224873). Further: nearly all actives have a fitted effect of over 55% in size. In short, it runs like this: as §4
A short description of experiment [11]: qHTS RealTime-Glo MT Cell Viability Assay in HEK293 cells - 40 hour (AID 1224874). Further: nearly all actives have a fitted effect of over 50% in size. The following applies: RealTime-Glo luminescence; max response: hits give low values. In short, it runs like this:
(§5)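 Real-time viability in HEK293: signal arises when living cells convert a prosubstrate for NanoLuc in the medium, so luminescence tracks viable cell number. Compound (23 nL, DMSO) added 5 h post-seeding; kinetic reads at 0–40 h, 37 C.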

The nature of experiment [12]: A CellTox Green Cytotoxicity Assay to monitor cytotoxicity in HEK293 cells - 24 hour (AID 1224875). Further: nearly all actives have a fitted effect of over 45% in size. In short, it runs like this:
as §3

The nature of experiment [13]: A CellTox Green Cytotoxicity Assay to monitor cytotoxicity in HepG2 cells - 16 hour (AID 1224876). Further: nearly all actives have a fitted effect of over 45% in size. In short, it runs like this: (§6)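 Cells and non-lytic dye reagent are dispensed together (600 HepG2 cells/well) and incubated 5 h before DMSO compound transfer. Kinetic fluorescence is then recorded in the same wells during 40 h at 37 C.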
Experiment [14] in a line: qHTS RealTime-Glo MT Cell Viability Assay in HepG2 cells - 32 hour (AID 1224877). Further: nearly all actives have a fitted effect of over 55% in size. In short, it runs like this: as §1
A short description of experiment [15]: A CellTox Green Cytotoxicity Assay to monitor cytotoxicity in HepG2 cells - 24 hour (AID 1224878). Further: nearly all actives have a fitted effect of over 45% in size. An outline of the steps:
as §6

Experiment [16] is described as follows: A CellTox Green Cytotoxicity Assay to monitor cytotoxicity in HepG2 cells - 40 hour (AID 1224879). Further: nearly all actives have a fitted effect of over 40% in size. Further: potency means the concentration at half of the fitted maximal effect. In short, it runs like this: as §6
The nature of experiment [17]: qHTS assay to identify small molecule agonists of the hypoxia (HIF-1) signaling pathway (AID 1224846; active means well fitted activation curve with a large enough effect in the signal ratio in the repeat runs, not every such curve was filed as active; the % refers to the signal ratio). An outline of the steps: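 Compounds from the Tox21 10K library, dissolved in DMSO, are tested for induction of a hypoxia response element–controlled beta-lactamase reporter in ME-180 cells. Exposure lasts 17 hrs at 37C after a 5 hr settling period, followed by CCF4-AM FRET substrate.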

A short description of experiment [18]: qHTS RealTime-Glo MT Cell Viability Assay in HEK293 cells - 0 hour (AID 1224880). An outline of the steps: as §5

Values without a mark were called inactive. Records with an inconclusive call do not appear. The source made the active and inactive calls. Unless noted, the call rests on the fitted dose curve; in most records, active means well fitted curve in the direction sought with a large enough effect in the repeat runs; inconclusive means weak or mixed curves; inactive means no such curve, though single readings can be large; an effect the other way counts as inactive or inconclusive.
On the % scale 0 is the no-effect control and ±100 the full control effect.

For the molecule `CCN(CC)C(C)=O`, the Potency result in experiment [1], in experiment [2], in experiment [4], in experiment [5], in experiment [6] and in [7] was “inactive” throughout. Further, the Potency result in [8], in [9], in [10], in experiment [12], in experiment [13] and in experiment [14] was “inactive” each time. Further, the Potency entry in [15] and in [16] was “inactive” each time. The activity change, positive = activation in experiment [3] is 2.9%. In addition, in experiment [11], the max response was 1.69%.

As for `CN(c1nccc(=O)[nH]1)C1CCN(c2nc3ccccc3n2Cc2ccc(F)cc2)CC1`, the Potency entry in experiment [1], in [2], in [4], in experiment [6], in experiment [7] and in experiment [8] was “inactive” in each case. Besides, the Potency result in [10], in experiment [12], in [13], in [14], in [15] and in [16] was “inactive” in each case. The Potency result in [18] was “inactive”. Besides, in experiment [17], the molecule was classed as inactive.

`Cc1ccccc1N=Nc1ccc(N=Nc2c(O)ccc3ccccc23)c(C)c1`: the Potency result in [1], in experiment [4], in [5], in experiment [6], in experiment [7] and in [8] was “inactive” each time. Besides, the Potency result in experiment [9], in experiment [10], in experiment [12], in experiment [13], in experiment [14] and in experiment [15] was “inactive” throughout. Besides, the Potency result in experiment [16] and in [18] was “inactive” throughout. The outcome in experiment [17] was inactive. Moreover, the activity change, positive = activation in experiment [3] is 11.4% [at 42.5 µM]. Also, the max response in experiment [11] is 1.3%.

As to `O=C(Cl)c1c(Cl)cccc1Cl`, the Potency result in experiment [1], in experiment [2], in experiment [4], in experiment [5], in experiment [6] and in [7] was “inactive” throughout. The Potency result in [8], in [9], in [10], in experiment [12], in experiment [13] and in [14] was “inactive” throughout. Also, the Potency entry in [15] and in experiment [16] was “inactive” in each case. Also, in experiment [17], the molecule was called inactive. Further, the max response in [11] is -14.9%.

Regarding `Nc1ccc(C(=O)Nc2ccccc2N)cc1`, the figures for the Potency in experiment [1] and in experiment [16] were 12 µM (active) and 5.35 µM (active), respectively. For the same molecule, the molecule was classed as inactive in [17]. Moreover, the Potency result in experiment [2], in experiment [4], in experiment [6], in experiment [8] and in [10] was “inactive” in each case. Further, the activity change, positive = activation in experiment [3] was 21.9% [at 42.5 µM] (active).

On to `NCc1ccccc1`, for which the Potency result in experiment [1], in experiment [2], in experiment [4], in [5], in [6] and in [7] was “inactive” each time. Moreover, the Potency entry in experiment [8], in experiment [9], in [10], in [12], in experiment [13] and in experiment [14] was “inactive” each time. The Potency result in experiment [15], in [16] and in experiment [18] was “inactive” each time. Further, the molecule was classed as inactive in experiment [17]. Further, the max response in experiment [11] was 2.09%.

For `CC(C)NCC(O)COc1ccc(CC(N)=O)cc1` (stereo not drawn), the Potency result in experiment [1], in experiment [2], in [4], in experiment [5], in [6] and in experiment [7] was “inactive” each time. The Potency entry in [8], in experiment [9], in [13], in experiment [14], in experiment [15] and in experiment [16] was “inactive” each time. Moreover, the max response in [11] was -1.4%.

Regarding `C=Cc1c(C)c2cc3[nH]c(cc4nc(cc5nc(cc1[nH]2)C(C)=C5CCC(=O)O)C(CCC(=O)O)=C4C)c(C)c3C=C`, in experiment [1], the Potency was 19 µM (active). Also, the Potency entry in [2], in experiment [4], in [5], in experiment [6], in [7] and in [8] was “inactive” in each case. The Potency result in experiment [9], in experiment [12], in [13], in experiment [14], in [15] and in experiment [16] was “inactive” in each case. For the same molecule, in experiment [18], the Potency result is “inactive”. In experiment [3], the activity change, positive = activation is -18% [at 42.5 µM]. Moreover, in experiment [11], the max response is -11.2%.

The record behind these values is PubChem BioAssay (Tox21).
